KDM5B inh: Primary screen for KDM5B Histone Demethylases FDH-coupled qHTS | Potency, µM (titrated, usually from 57.7 µM), most hits filed as inhibitors | Lysine-specific demethylase 5B (Homo sapiens), Q9UGL1 | 220,000 tested, 2.6% active | KDM5B demethylase, FDH-coupled NADH fluorescence (FDH is formaldehyde dehydrogenase); active = well fitted inhibition curve with a large enough effect; note: 0% is about no effect; nearly all actives have a fitted effect of over 70% in size
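qHTS format, multiple compound concentrations. Buffer 50 mM HEPES pH 7.5/0.01% Tween-20; 200 nM KDM5BΔAP final; 10 min compound preincubation; substrate-mix levels 12.5 µM peptide, 25 µM α-KG, 0.25 mM NAD⁺; 30 min RT; ΔRFU.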
Numbers without * were called inactive; i = inactive. Shown is part of a subset that was picked to be rich in hits. Potency is the fitted concentration of half-maximal effect.

SMILES	KDM5B inh
CC1(C(=O)NCCCn2ccnc2)CCCc2cnc(Nc3ccccc3)nc21 (centres undefined)	i
Cc1ccccc1COC(=O)C1Cc2ccccc2C(=O)O1 (centres undefined)	i
C[S+](=O)([O-])c1ccc(-c2cnc3n[nH]c(-c4ccc5c(c4)OCO5)c3n2)cc1	i
Cc1noc(C)c1CN1CCc2nc(C(=O)NCc3ccccc3)oc2CC1	i
CC(=O)Nc1cc(F)ccc1-c1csc(NC(=O)C2CCCC2)n1	i
CCCn1c(C)cc(C(=O)CC#N)c1C	i
O=C(COc1ccc(F)cc1)N1CC(c2nnc(-c3ccncc3)o2)C2(CCOCC2)C1 (centres undefined)	i
COc1ccc(C2(C(=O)N3CC[C@H](CO)[C@H](NC(=O)C4CC4)C3)CC2)cc1	i
COc1ccc(CCNCCc2ccc(OC)cc2)cc1	i
COc1ccc(C)cc1CNCc1ccco1	i
O=C(NCCN1CCCC1)c1nn(Cc2ccccc2)c(=O)c2ccccc12	i
CCC(CC)C(=O)N[C@H]1CCN2C(=O)c3cc(-c4cc(Cl)ccc4OC)ccc3NC(=O)[C@@H]2C1	i
CCC(CNC(=O)Cn1cnc2c1c(=O)n(C)c(=O)n2C)c1ccccc1 (centres undefined)	i
NC(=O)c1ccccc1OCC(=O)Nc1ccc(S(=O)(=O)N2CCCCC2)cc1	i
C=CCn1c(C)cc(C(=O)COc2ncnc3ccc(Br)cc23)c1C	i
O=Cc1ccc(-c2ccc(Br)cc2F)o1	i
OCC1CN(Cc2cccnc2)CCC12CCN(Cc1cccc(O)c1)CC2 (centres undefined)	i
Cc1cc(C(=O)NC2CCCc3ccccc32)cs1 (centres undefined)	i
O=C(NCc1coc(-c2cccs2)n1)c1cc(Cl)cc(Cl)c1	i
Cc1cccc(-n2nc(C)c(CCC(=O)NC3CC3)c2Oc2ccc(F)cc2F)c1	i
Cc1nc(CCC(=O)NCc2cc(Cl)cc3c(C)c(-c4ccccc4)[nH]c23)n[nH]1	25µM*
COC(=O)CCC1CCCC/C1=N/O (centres undefined)	i
CCNc1ncc(C(=O)N2CCCC(Nc3ccc(OC)cc3)C2)cn1 (centres undefined)	i
COc1ccc(NC(=O)Cn2cccc2-c2nc(-c3ccccc3)no2)c(OC)c1	i
COC(=O)CNC(=O)c1nc(-c2ccc(Cl)cc2Cl)c2cnccn12	79µM*
SMILES	KDM5B inh
COc1ccc2[nH]c(C(=O)NCC(=O)N3CCCCCCNC(=O)CC3c3ccccc3)cc2c1 (centres undefined)	16µM*
Cc1cc2ccccc2n1CC(=O)NCC1CCC(C(=O)O)CC1 (centres undefined)	i
Cc1ccc2nc(CN3CCCC(CO)(CC4CC4)C3)cn2c1 (centres undefined)	22µM*
COCCN1CCC(CN(Cc2ccncc2)C(=O)c2ccc(F)c(C)c2)CC1	i
CCN1CCN(C(=O)CN2C(=O)c3cccnc3Oc3ccc(Cl)cc32)CC1	i
CC(=O)N1CC(CO)C2(CCN(C(=O)c3cc(C)n(C)n3)CC2)C1 (centres undefined)	i
COc1ccc(Cl)cc1C(=O)N1CCCC(c2[nH]ccc2C(N)=O)C1 (centres undefined)	i
N#CC1CCN(C(=O)c2cc(Br)cn3ccnc23)CC1	40µM*
C=CCNC(=O)c1ccccc1NC(=O)C1CCC1	i
CC(C(=O)N(C)Cc1ccccc1)N(c1ccc(Oc2ccccc2)cc1)S(C)(=O)=O (centres undefined)	i
O=C(Nc1cccnc1)c1nc2c(o1)CCN(Cc1cccs1)CC2	i
COc1ccc2[nH]c(=O)c(CN3CCOC(CN)C3)cc2c1 (centres undefined)	25µM*
COc1ccccc1Nc1ncc2c(n1)CN(C(=O)c1cccc(O)c1)CCN2	i
COc1ccc(CCc2nc3nccc(-c4ccccc4)n3n2)cc1OC	i
COCCOC1CN(C2CCN(C(=O)c3cccc4[nH]ccc34)CC2)C12CCCCC2 (centres undefined)	22µM*
CC(=O)Nc1ccc(CN2CCC3(C2)C(=O)Nc2ccccc23)cc1 (centres undefined)	i
Cc1nc(SCc2csc(Cc3ccc(Cl)cc3)n2)sc1CC(N)=O	i
CN(C)c1ccc(-c2nnnn2[C@H]2CO[C@H]3[C@@H]2OC[C@H]3O)cc1	i
O=C(Nc1cccc(C(F)(F)F)c1)c1nc2c(o1)CCN(Cc1cccs1)CC2	32µM*
Cc1ccc(NC(=O)Cn2nc(-c3ccco3)ccc2=O)cc1C	i
O=C(NCc1ccccc1S(=O)(=O)N1CCOCC1)c1ccc(Cl)cc1O	i
O=S(=O)(Nc1nc2ccccc2nc1NC1CC1)c1ccc2c(c1)OCCO2	i
O=C1NC2(CCN(Cc3ccc(F)cc3)CC2)COc2ccccc21	i
COc1ccccc1C(=O)N[C@@H]1CN(c2ccccn2)C[C@H]1CN(C)C	28µM*
COc1ccc(-c2ccc3nnc(CNC(=O)c4ccccc4F)n3n2)cc1	28µM*
SMILES	KDM5B inh
NC(=O)c1cccc(CN2CCC3(CC2)Cc2ccccc2N(C(=O)c2ccc(Cl)cc2)C3)c1	i
COC(CNc1nc(-c2ccccn2)nc2c1c(C)nn2C)c1cccs1 (centres undefined)	28µM*
COc1ccccc1-c1nc(C(=O)N2CCC(C#N)CC2)n2ccccc12	28µM*
O=C(NCc1nnc2cc(-c3nc(C4CC4)no3)ccn12)c1cccnc1	28µM*
CC(=O)NCCNC(=O)CCc1ncc(-c2ccc(Cl)cc2Cl)o1	i
Cn1ccc2c(C(=O)NCCc3cnc[nH]3)nc(-c3cccnc3)cc21	i
Cc1ccsc1CN1CCC2(CC1)CN(c1ccncn1)CC2CO (centres undefined)	i
O=C1CSc2ccc(C(=O)NCCc3ccccc3)cc2N1	i
CC(C)=CC(=O)Nc1ccc(Br)c(C)c1	i
O=C(O)c1cc2c(Br)cccc2[nH]1	i
FC(F)(F)c1cccc(-n2nnnc2C2(N3CCOCC3)CCCC2)c1	i
Cc1nn2c(c1-c1ccccc1[S+](C)(=O)[O-])N(Cc1ccc3[nH]ccc3c1)CCC2	i
Cc1ccc(-c2nnc([C@H]3CCN(C(=O)COCC(=O)O)C3)o2)cc1	i
COc1ccccc1CNC(=O)C1CCN(c2nn3c(=O)cc(C)nc3s2)CC1	i
CCCOc1c(Cl)cc(C(=O)NCC2CCCO2)cc1OCC (centres undefined)	i
CS(=O)(=O)N(CC(=O)Nc1ccc(Br)cc1)c1cccc(Cl)c1Cl	i
Cc1oc(-c2ccccc2)nc1C(=O)NC1CCCCC1	i
O=C(NC1CC1)c1nc(-c2cccnc2)c2ccccn12	89µM*
CC(=O)c1cccc(S(=O)(=O)NCC(=O)O)c1	i
COc1ccc(-c2ccc3nnc(CNC(=O)COc4cccc(C)c4)n3n2)cc1	25µM*
CCC(CC)C(=O)Nc1ccc(OC)c2ncccc12	i
CC(=O)N1CCC(C2CCN(S(=O)(=O)c3cccnc3)C2)CC1 (centres undefined)	i
CCN(CC)C(=O)c1ccc(-c2nnc3ccc(NC(=O)C4CC4)cn23)cc1	22µM*
CC(C)CNc1ccc2c(n1)C(C)(C(=O)NCc1ccco1)CN(Cc1ccccc1)C2 (centres undefined)	i
COc1ccc(CNC(=O)c2c[nH]c3ncccc23)cc1OC	i
CCc1ccc(C(=O)Nc2ccc(-c3nnc4n3CCCC4)cc2)cc1	i
CCC(=O)Nc1ccc(C)cc1-c1nnc(SCC(=O)Nc2cccc(Cl)c2Cl)[nH]c1=O	i
CC(=O)N(Cc1ccccc1)Cc1cc2cc(C)ccc2[nH]c1=O	i
COCCNc1ncccc1-c1noc([C@@H]2CCCN2Cc2cc(OC)c(OC)c(OC)c2)n1	32µM*
